PostGolgi ctrl – growth inhibition of yeast control strain, primary screen, counter-screen for post-Golgi transport modulator project. efflux-deficient yeast background strain, growth absorbance A615, 16 h. inhibition, % at 10 µM. 98,000 compounds, 5% hits. AID 738, 2007
CYP2C9 inhib – blockers of cytochrome P450 2C9 activity – biochemical, luminescence, ADME assay, primary screen | CYP2C9 Supersomes, luciferin-H conversion | inhibition, % at 5 µM | 96,000 compounds, 20% hits | AID 777, 2007;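 active = blocking of liver enzyme CYP2C9 beyond about 50% at 5 µM, limit read from the data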
CYP2C9 activ – human CYP2C9 activators, primary screen, biochemical, luminescence | AID 1024, 2008 | activation factor at 5 µM | recombinant CYP2C9, luciferin-H conversion; stronger effect = higher value; factor 1 = untreated enzyme, 0 = blocked | 96,000 compounds, 1.4% hits | Cytochrome P450 2C9 (Homo sapiens), P11712;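 active = activation factor of 2 or more for CYP2C9 at a 5 µM dose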;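 note: 0 = sulfaphenazole-blocked wells and 1 = vehicle-only wells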
CYP2C19 inh – blockers of cytochrome P450 2C19 activity – biochemical, luminescence, ADME assay, primary screen; inhibition, % at 5 µM; 96,000 compounds, 21% hits; AID 778, 2007; P33261; CYP2C19 Supersomes, luciferin-H EGE luminescence, 30 min;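 active = CYP2C19 inhibition above a set limit at 5 µM in the primary screen, cut at about 50% in these data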;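 note: plate controls were negative control wells for no effect and 2.5 mM tranylcypromine positive control for full effect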
Target sequence (P33261 whole entry, looked up): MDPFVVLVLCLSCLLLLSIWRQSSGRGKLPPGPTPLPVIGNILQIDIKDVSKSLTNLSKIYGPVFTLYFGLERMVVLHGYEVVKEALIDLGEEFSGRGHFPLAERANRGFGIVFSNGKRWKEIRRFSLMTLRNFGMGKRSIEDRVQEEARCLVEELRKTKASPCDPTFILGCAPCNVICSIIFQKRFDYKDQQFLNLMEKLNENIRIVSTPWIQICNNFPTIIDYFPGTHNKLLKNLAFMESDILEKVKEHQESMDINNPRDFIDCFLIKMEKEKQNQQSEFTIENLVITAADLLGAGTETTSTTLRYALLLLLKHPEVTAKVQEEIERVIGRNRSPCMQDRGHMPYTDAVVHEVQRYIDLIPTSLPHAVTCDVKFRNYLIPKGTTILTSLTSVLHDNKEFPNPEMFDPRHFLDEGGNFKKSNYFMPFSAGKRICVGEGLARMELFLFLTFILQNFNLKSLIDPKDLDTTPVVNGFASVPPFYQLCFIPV
CYP2C19 act – human CYP2C19 activators, primary screen, biochemical, luminescence; recombinant CYP2C19, luciferin-H EGE luminescence; stronger effect = higher value; 0 = fully inhibited enzyme, 1 = untreated enzyme; activation factor at 5 µM; 96,000 tested, under 10 active; AID 1025, 2008;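 active = activation factor of at least 2 at 5 µM in the primary screen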;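 note: 0 = wells with 2.5 mM tranylcypromine and 1 = vehicle-only wells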
PostGolgi yeast – phenotypic screen on post-Golgi transport, primary screen; 98,000 compounds, 0.9% hits; post-Golgi transport phenotypic cell assay; inhibition, % at 10 µM;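 note: yeast cells grown in 1536-well plates; yeast grown about 18 h at 30C before absorbance read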
The depositor's hits bear a star; nt = no result given. Compounds with a hit are over-represented: about 32% of the library has one in this group of screens. Cut-off read from the data, not from the text of the source, unless noted: active = inhibition above about 30%; inactive = the rest.

SMILES	PostGolgi ctrl	CYP2C9 inhib	CYP2C9 activ	CYP2C19 inh	CYP2C19 act	PostGolgi yeast
Cc1ccc(S(=O)(=O)Cn2nnnc2CN(Cc2ccco2)CC2CCCO2)cc1 (stereo unspecified)	-1.5	91.2*	0.1	84.4*	0.2	-2.1
CC1CN(C(=O)CN2C(=O)NC3(CCCCCCC3)C2=O)CC(C)O1 (stereo unspecified)	2.2	-11.7	1.1	11.0	0.9	2.3
O=C1CC(N2CCN(S(=O)(=O)c3ccc(Cl)cc3)CC2)C(=O)N1CCc1ccccc1 (stereo unspecified)	16.8	nt	nt	nt	nt	5.0
Cc1ccc(NC(=O)CN(C)C(=O)CSc2nncn2C)cc1	-7.7	-20.3	1.2	-14.0	1.1	17.6
Cc1cc(Nc2ccccc2)nc(-c2ccccc2O)n1	37.1*	4.6	1	-17.9	1.2	17.1
COc1ccc(NC(=O)CSc2nnc(-c3ccccc3Cl)n2Cc2ccco2)c(OC)c1	16.3	50.7*	0.5	54.6*	0.5	0.5
CCN(CC)C(=O)CSc1nnc([C@H](Cc2c[nH]c3ccccc23)NC(=O)OC(C)(C)C)o1	6.3	62.4*	0.4	53.1*	0.5	1.8
O=C(CCn1c(=O)oc2ccccc21)Nc1nccs1	3.8	29.6	0.7	25.2	0.7	0.2
Cc1noc(C)c1C(=O)OCC(=O)c1cc(C)n(Cc2ccccc2Cl)c1C	8.0	87.1*	0.1	90.3*	0.1	-2.4
CCOC(=O)CSc1nnc(CNC(=O)c2ccc(OC)cc2)n1C1CCCCC1	-2.1	14.9	0.9	75.1*	0.2	-7.6
O=C(CSc1nnc(-c2ccc(S(=O)(=O)N3CCCC3)cc2)n1CC1CCCO1)NC1CC1 (stereo unspecified)	-2.1	-20.2	1.2	-17.3	1.2	24.7
Cc1ccc(C)c(-c2nc3cc(N)ccc3o2)c1	3.1	16.9	0.8	28.0	0.7	13.0
c1ccc(Cc2nnc3n2CCCCC3)cc1	7.7	1.8	1	1.8	1	13.0
Cc1cc(NC(=O)Cn2nc(-c3ccccc3F)ccc2=O)ccc1-n1cnnn1	4.6	16.7	0.8	-2.8	1	8.3
COc1ccccc1NC(=O)CSc1nc2nc(C)cc(C)c2c(=O)[nH]1	3.4	52.4*	0.5	13.9	0.9	5.6
COc1cc2c3c(c1)C1(C(=O)N3C(C)(C)C=C2C)C(C#N)=C(N)Oc2cc(O)ccc21 (stereo unspecified)	4.8	88.7*	0.1	51.2*	0.5	3.1
CCOc1cccc2cc(C(=O)N3CCc4ccccc4C3)c(=O)oc12	1.4	-145.8	2.5*	68.5*	0.3	-2.4
O=S(=O)(Nc1ncnc2sc3c(c12)CCC3)c1ccc2ccccc2c1	18.1	78.6*	0.2	17.3	0.8	4.5
CCn1ncc(C2=NOC(C(=O)Nc3ccc(C)cc3)C2)c1C (stereo unspecified)	2.8	-22.6	1.2	29.4	0.7	5.3
CCOC(=O)C1CCc2sc(N)c(C#N)c21 (stereo unspecified)	-1.8	-3.7	1	10.1	0.9	-5.6
Cc1nnc(NC(=O)C2CCN(c3nnnn3-c3ccccc3)CC2)s1	-3.2	11.4	0.9	17.5	0.8	-6.5
C=CCN1CCN(Cc2cnc(Cl)s2)CC1	12.9	-6.8	1.1	9.9	0.9	6.1
O=[N+]([O-])c1cc(S(=O)(=O)C(F)(F)F)ccc1Sc1nc2ccccc2[nH]1	70.1*	76.3*	0.2	89.7*	0.1	26.8
CCSCc1nnc(SCC(=O)Nc2nc3ccccc3s2)n1C	36.0*	63.2*	0.4	18.1	0.8	7.1
COc1ccc(SCc2noc(C(=O)NC(C)C)c2C(=O)O)cc1	20.9	48.9	0.5	14.2	0.9	-5.5
SMILES	PostGolgi ctrl	CYP2C9 inhib	CYP2C9 activ	CYP2C19 inh	CYP2C19 act	PostGolgi yeast
CSc1ccc(C2Nc3ccccc3-c3cc(C)nn32)cc1 (stereo unspecified)	4.8	38.2	0.6	50.1*	0.5	-4.3
COc1cc(S(=O)(=O)N(Cc2ccc(C)cc2)C2CCCCC2)ccc1-n1cnnn1	16.5	84.3*	0.2	86.5*	0.1	-0.3
Cc1ccc2cc(CN(C(=O)c3ccncc3)C(C)C)c(=O)[nH]c2c1	3.9	22.5	0.8	23.4	0.8	3.9
COc1cc(C)c(Br)cc1S(=O)(=O)N1CCCC1	8.8	-178.3	2.8*	95.5*	0	-7.6
OC(CN1CCN(c2cccc(C(F)(F)F)c2)CC1)c1c[nH]c2ccccc12 (stereo unspecified)	20.3	-53.8	1.5	21.7	0.8	1.1
O=C(c1cccc(C(F)(F)F)c1)N1CCC(O)(CS(=O)(=O)Cc2ccccc2)CC1	18.9	-13.1	1.1	21.9	0.8	17.4
c1ccc(NC(=NCc2ccco2)c2ccccc2)cc1	6.2	19.4	0.8	8.2	0.9	10.6
CCC(c1nnnn1CCc1ccccc1)N(Cc1ccco1)Cc1cc2c(C)ccc(C)c2[nH]c1=O (stereo unspecified)	19.6	93.5*	0.1	93.4*	0.1	2.5
CCc1ccc(C(=O)N2CCN(c3ccc(F)cc3)CC2)s1	8.7	48.3	0.5	86.8*	0.1	1.6
Cc1nc(NS(=O)(=O)c2ccccc2C)c2c3c(sc2n1)CCC3	46.8*	26.4	0.7	2.1	1	0.3
Cc1cc(C(=O)CSc2nnc(N)s2)c(C)n1-c1c(C)n(C)n(-c2ccccc2)c1=O	10.7	7.7	0.9	10.7	0.9	0.3
CCC(C)(C)NC(=O)CN(Cc1cccs1)C(=O)C(=O)Nc1ccc2c(c1)OCCO2	6.9	72.5*	0.3	46.3	0.5	-3.2
S=P(c1ccc(N2CCOCC2)cc1N1CCOCC1)(N1CCOCC1)N1CCOCC1	nt	17.7	0.8	25.4	0.7	nt
CCCCN(C)C(=O)CCC(=O)Nc1ccc2nc(N3CCOCC3)cc(C)c2c1	10.1	4.4	1	8.0	0.9	1.6
Cc1ccc(OCC(=O)OC2CCS(=O)(=O)C2)cc1 (stereo unspecified)	6.7	-5.6	1.1	21.4	0.8	-17.1
CCC(C)n1c(SCC(=O)Nc2cc(C)on2)nc2ccccc2c1=O (stereo unspecified)	2.4	52.2*	0.5	61.6*	0.4	-6.3
O=C(N/N=C/c1ccc(-c2ccccc2[N+](=O)[O-])o1)c1cccnc1	8.6	27.8	0.7	19.5	0.8	1.1
O=C1CC(c2ccc3c(c2)OCO3)c2cc3c(cc2N1)OCCO3 (stereo unspecified)	9.1	91.4*	0.1	78.1*	0.2	7.6
COc1ccc(/C=N/NC(=O)CC(=O)NCCc2ccccc2)cc1OC	-4.3	7.9	0.9	33.4	0.7	-0.3
Clc1cccc(-c2nnc(SCc3nc4ccccc4[nH]3)n2Cc2ccco2)c1	-1.7	87.0*	0.1	82.5*	0.2	-6.3
COc1cc(NS(=O)(=O)c2ccc(F)cc2)c(OC)cc1NC(=O)C1CC1	0.6	16.2	0.8	97.9*	0	-6.9
COc1cnc(-c2ccccn2)nc1Oc1cccc(Cl)c1	19.3	8.3	0.9	10.8	0.9	16.2
COc1cc(NC(=O)CCn2c(=O)[nH]c3ccsc3c2=O)cc(OC)c1	-0.6	nt	nt	nt	nt	-2.4

Bioassay records: PubChem BioAssay, several laboratories
